An excerpt weighted towards active compounds, which were near 21% of everything screened.
Pf growth 96h – inhibits malaria parasite growth, 96 h; P. falciparum luciferase reporter growth, 96 h; Potency, µM (top dose mostly 28.7 µM), without a hit: at the highest dose activity change, negative = inhibition, usual class: inhibitors; 320,000 compounds, 6.9% hits; active = well fitted inhibition curve with a large enough effect; inconclusive = small, poorly fitted or top-dose-only effect, or another doubt; inactive = no such curve, though single readings can be large or run the other way; note: potency is the fitted concentration of half-maximal effect; % is set by controls: 0 for no effect and ±100 for the full control effect
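Parasite growth measured via integrated firefly luciferase reporter in P. falciparum. Infected erythrocytes at 2% hematocrit, 0.05% parasitemia final were treated 96 hours at 37 C under 5% CO2, and luminescence was read.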
SARS PLpro yeast – SARS-CoV PLP inhibition in yeast; S. cerevisiae expressing SARS-CoV PLpro, growth rescue; Potency, µM (doses to about 32.9 µM), inactives show top-dose activity, positive = growth rescue, usual class: activators; AID 485353; 330,000 compounds, 0.19% hits; note: potency is the fitted concentration of half-maximal effect; 0% is about no effect; nearly all actives have a fitted effect of over 55% in size
Shiga toxin inh – Shiga toxin inhibition. inhibition, % at 38.7 µM. AID 2315. 290,000 compounds, 9.2% hits. Vero cells, Shiga toxin protein synthesis inhibition reporter; in the data active = inhibition mostly above about 28%, no sharp cut-off; inactive = mostly below about 43%; note: 0% is about no effect
NS1 function inh – influenza NS1 inhibition | Potency, µM (highest dose often 46.1 µM), without a hit: top-dose activity, positive = more growth | 270,000 compounds, 0.4% hits | AID 2326; note: potency is the fitted concentration of half-maximal effect; actives are rising curves; nearly all actives have a fitted effect of over 50% in size
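Growth recovery, yeast-based: influenza A NS1 expressed in S. cerevisiae causes slow growth, and suppressors are detected by OD600. The parent strain without NS1 is used as positive control.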
Pf growth 48h – P. falciparum growth inhibition at 48 hours (one generation) | P. falciparum luciferase growth in erythrocytes, 48 h | Potency, µM (series often up to 28.7 µM), for the others: at the top dose activity change, negative = inhibition, most hits filed as inhibitors | 310,000 compounds, 5.9% hits | AID 504832; active = well fitted inhibition curve with a large enough effect; inconclusive = small, poorly fitted or top-dose-only effect, or another doubt; inactive = no such curve, though single readings can be large or run the other way; note: potency is the fitted concentration of half-maximal effect; % is set by controls: 0 for no effect and ±100 for the full control effect
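Cell-based growth assay: transgenic P. falciparum expressing firefly luciferase, cultured in red cells within RPMI 1640 containing 0.5% w/v Albumax, 24 mM bicarbonate and gentamycin. A drop in luciferase activity indicates inhibition.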
CHX counter – counter-screen for Shiga toxin inhibitors: cycloheximide protein synthesis inhibition | cell reporter, cycloheximide protein synthesis inhibition counterscreen | max response, % | AID 2314 | 300,000 compounds, 12% hits; in the data active = max response mostly above about 13%, no sharp cut-off; inactive = mostly below about 14%; note: read at 38.3 µM for the half of the compounds with a filed dose; 0% is about no effect
Numbers without * were called inactive; i = inactive; ? = inconclusive; . = no result shown; [ ] = dose if it differs, or a comment. Unless noted, calls come from the whole dose curve.

SMILES	Pf growth 96h	SARS PLpro yeast	Shiga toxin inh	NS1 function inh	Pf growth 48h	CHX counter
COc1ccc(-c2[nH]ncc2CN2CCN(Cc3cccs3)CC2)c(F)c1	1%	0%	13	-2%	2%	2
Cc1cc(C)cc(OCC(=O)OCC(=O)NC2CCCCCCC2)c1	5%	-2%	.	.	21%	.
CN(C)CCNC(=O)c1cc2sc3ccccc3c2s1	?	-3%	85*	.	?	40*
CC(=O)OC(C(=O)N1CCN(c2ccc(F)cc2)CC1)c1ccccc1 (configuration not stated)	12µM*	?	-9	-11%	32%	5
CC(=O)c1cnc2nc(SCc3ccc(C)cc3)nn2c1C	13µM*	-2%	.	-8%	28%	-2
CCOC(=O)C1CCCN(C(=O)c2ccc3nc(-c4cccc(OC)c4)oc3c2)C1 (configuration not stated)	?	0%	72*	-53%	17%	32*
Cc1cc(OC(=O)CCNC(=O)OC(C)(C)C)c2c3c(c(=O)oc2c1)CCC3	4.7µM*	-6%	21	12%	4.7µM*	-2
COc1ccc(-c2cn3c(C)c(C(=O)N4CCc5ccccc5C4)sc3n2)cc1	?	-17%	-3	-26%	-7%	-5
CCN(CC)C(=O)CCCSc1nnc(Nc2ccccc2F)s1	?	0%	85*	.	20%	44*
Fc1ccc(OCc2nc3ccccc3s2)cc1	?	0%	114*	.	i	52*
O=C(Cc1ccccc1)Nc1nc(-c2cccc([N+](=O)[O-])c2)cs1	?	14%	-9	9%	8%	-4
CC(Oc1ccccc1)c1ccn[nH]1 (configuration not stated)	16%	0%	18	4%	15%	-3
CC(=O)c1cnc2nc(SCc3ccccc3)nn2c1C	-28%	1%	47*	-6%	88%	35*
CCOC(=O)C1CCCCN1C(=O)c1ccc2nc(Cc3ccc(OC)cc3)oc2c1 (configuration not stated)	?	2%	12	-11%	?	6
COC(=O)c1ccc(CSc2nccn2C)cc1	.	-8%	65*	5%	68%	52*
O=C(COC(=O)c1ccccc1F)NCc1ccc2c(c1)OCO2	.	-10%	.	.	.	.
CCNS(=O)(=O)c1ccc(NC(=O)c2ccc(Cn3cc(Br)cn3)o2)cc1	12µM*	-8%	-13	-10%	-24%	-2
N/C(=N\OC(=O)C1CCCCC1)c1ccc(Cl)cc1	?	.	46	-4%	44%	28*
COc1ccc(CNC(=S)NC2CCCCC2)cc1	?	1%	7	-21%	18%	14
Clc1ccccc1C1CC(c2ccccc2)=Nc2ccccc2N1 (configuration not stated)	118%	-2%	93*	9%	60%	43*
Oc1ccc(N=Nc2ccc3ccccc3c2)cc1	354%	-24%	.	-154%	305%	40*
O=C(Cn1cnc(S(=O)(=O)N2CCCC2)c1)Nc1cccc(Br)c1	12µM*	2%	-2	-2%	13%	-4
CCCN(C(=O)c1cc(Cl)nc2ccccc12)c1c(N)n(Cc2ccccc2)c(=O)[nH]c1=O	?	0%	.	.	?	.
CCN(CC)CCCn1c2c(c(SCC(=O)N3CCc4ccccc43)nc1=O)CCC2	-24%	15%	.	.	?	.
C=CCN(CC=C)C(=O)C1CCN(S(=O)(=O)c2ccc(N3CCCC3=O)cc2)CC1	7.4µM*	0%	-2	-8%	-19%	-1
SMILES	Pf growth 96h	SARS PLpro yeast	Shiga toxin inh	NS1 function inh	Pf growth 48h	CHX counter
COC(=O)CCc1c(C)c(C(=O)c2cc(OC)c(OC)c(OC)c2)c2ccccn12	?	-4%	-4	9%	10µM*	-3
Cc1ccc(C)c(-n2c(SCC(=O)N3CCCC3)nnc2-c2ccccn2)c1	-17%	2%	-7	-3%	10%	-6
COc1ccc(C(=O)N/N=C/c2sc(N3CCOCC3)nc2-c2ccccc2)cc1OC	?	-1%	-17	-6%	?	-2
COc1ccc(C(=O)NC2CCCc3c2cnn3-c2cc(F)cc(F)c2)c(OC)c1OC (configuration not stated)	-29%	-8%	-6	-16%	4%	-1
O=C(Nc1ccc(F)cc1)Nc1ccc(N2CCCC2)c(S(=O)(=O)Nc2ccccc2Cl)c1	4.7µM*	4%	26	23%	9.3µM*	11
Cc1nn(CCCC(=O)Nc2nccs2)c(C)c1[N+](=O)[O-]	?	0%	17	.	0%	-1
CSc1ccccc1C(=O)C1CCCN(S(=O)(=O)c2c(C)noc2C)C1 (configuration not stated)	?	-1%	-13	-2%	?	-5
COc1ccccc1OCC(O)CN1CCN(C(=O)c2ccccc2)CC1 (configuration not stated)	?	5%	-5	-2%	-14%	-1
O=C(O)c1ccccc1CSc1nc2ccccc2[nH]1	56%	3%	42	-8%	45%	10
Cc1ccc(-c2c(C(=O)NCc3ccc(F)cc3)oc(=O)c3ccccc23)cc1	-13%	27%	7	0%	17%	-2
C/C(CCC1CC(C)OC1=O)=N/Nc1nc(-c2ccccc2)cs1 (configuration not stated)	36%	-1%	44*	9%	21%	22*
COCCN(C(=O)COC(=O)C12CC3CC(CC(Cl)(C3)C1)C2)c1c(N)n(Cc2ccccc2)c(=O)[nH]c1=O	?	-6%	.	.	12µM*	.
COc1ccc(CN2C(=O)C(CC(C)C)Nc3ncnc(N4CCN(c5ccccn5)CC4)c32)cc1 (configuration not stated)	?	-2%	.	.	?	.
CC(Oc1ccc(Cl)cc1)c1ccc(C#N)c(=O)[nH]1 (configuration not stated)	28%	-1%	-12	.	-10%	9
CC(C)CC1NC(=O)c2ccc(Cl)cc2-n2c1nc1ccc(Cl)cc1c2=O (configuration not stated)	.	-1%	.	.	.	.
COc1ccc([N+](=O)[O-])cc1NC(=O)C(C)OC(=O)C1CCC1 (configuration not stated)	0%	0%	.	.	14%	.
Cc1cc(=O)oc2cc(NC(=O)CCOc3ccccc3)ccc12	28%	2%	32*	-4%	50%	19*
COCc1cc(C)nc(OCC(=O)N/N=C/c2ccc(-c3cc([N+](=O)[O-])ccc3C)o2)c1C#N	14%	-1%	-11	2%	-5%	-2
O=C(O)c1ccc(NC(=S)NC(=O)c2ccc(-c3ccccc3)cc2)cc1	14%	0%	48	.	107%	45*
O=C(N/N=C/c1cccs1)c1[nH]ncc1Br	92%	-4%	118*	10%	45%	55*
Cc1ccc(-c2cc(-c3ccc(C)cc3)[n+](-c3ccc(C(=O)[O-])cc3)c(-c3ccc(C)cc3)c2)cc1	?	-13%	.	.	3.7µM*	.
CCOC(=O)C1=C(COC(=O)COc2ccc(C(=O)CC)cc2)NC(=O)NC1C (configuration not stated)	35%	1%	.	.	6%	.
COc1ccc(-c2nnc(SCC(=O)c3cccs3)n2-c2ccc(Cl)cc2)cc1	14%	2%	75*	13%	?	40*
CC(NC(=O)Cc1cccs1)C(c1cccs1)N1CCOCC1 (configuration not stated)	.	-16%	14	4%	13µM*	-1

Compound activity (PubChem)
